GLP-1R inv ag: inverse agonists of human GLP-1 receptor; P43220; HEK293 GLP-1R CRE-luciferase, luminescence, 24 h; GLP-1R form is constitutively active; Potency, µM (top dose mostly 38.3 µM), most hits filed as inhibitors; 410,000 compounds, 1.6% hits; AID 624417; further: nearly all actives have a fitted effect of over 55% in size
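Inverse agonists were sought by their lowering of basal cAMP reporter luciferase output in HEK293 cells stably carrying constitutively active human GLP-1R, after 24 h compound treatment.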
RGS4 inh: human RGS4 inhibition | Potency, µM (doses to about 114 µM), hits mostly inhibitors | Transcreener GDP fluorescence polarization, RGS4-accelerated GTP hydrolysis | P49798 | 390,000 compounds, 0.039% hits; further: nearly all actives have a fitted effect of over 75% in size
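MLSMR compounds (23 nl, pin-transferred) preincubated 10 min at room temperature with a 500nM (2x) first reagent, then RGS4 at 900nM (2x) plus Transcreener GDP mix added; fluorescence polarization (620/688 nm) read before and after 90 min at 30 °C.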
GLP1R ag: agonists of human GLP-1 receptor; P43220; AID 624172; 380,000 compounds, 0.007% hits; Potency, µM (titrated, usually from 45.6 µM), actives largely listed as activators; HEK293 GLP-1R CRE-luciferase, luminescence, 4-6 h; cells express a hypersensitive GLP-1R form
HEK293 tox: cytotoxicity in counter-screen for GLP-1R inverse agonists. 410,000 compounds, 0.13% hits. Potency, µM (highest dose often 38.3 µM), most hits filed as inhibitors. HEK293 cAMP-luciferase reporter cells, luminescence, 24 h. AID 624418;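 further: loss of luciferase light is scored as toxicity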
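MLSMR compounds, 24 hr on cells at 37 deg C/5% CO2; luminescence after luciferase reagent (12 min RT). Inhibition counted as the undesired cytotoxic outcome.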
GCN5L2 inh: blocks human GCN5L2 histone acetyltransferase; Potency, µM (highest dose often 58.9 µM), actives largely listed as inhibitors; GCN5L2 HAT assay, ThioGlo1 CoA-SH fluorescence; 390,000 compounds, 0.21% hits; AID 504327
Target sequence (Q92830 whole entry, looked up): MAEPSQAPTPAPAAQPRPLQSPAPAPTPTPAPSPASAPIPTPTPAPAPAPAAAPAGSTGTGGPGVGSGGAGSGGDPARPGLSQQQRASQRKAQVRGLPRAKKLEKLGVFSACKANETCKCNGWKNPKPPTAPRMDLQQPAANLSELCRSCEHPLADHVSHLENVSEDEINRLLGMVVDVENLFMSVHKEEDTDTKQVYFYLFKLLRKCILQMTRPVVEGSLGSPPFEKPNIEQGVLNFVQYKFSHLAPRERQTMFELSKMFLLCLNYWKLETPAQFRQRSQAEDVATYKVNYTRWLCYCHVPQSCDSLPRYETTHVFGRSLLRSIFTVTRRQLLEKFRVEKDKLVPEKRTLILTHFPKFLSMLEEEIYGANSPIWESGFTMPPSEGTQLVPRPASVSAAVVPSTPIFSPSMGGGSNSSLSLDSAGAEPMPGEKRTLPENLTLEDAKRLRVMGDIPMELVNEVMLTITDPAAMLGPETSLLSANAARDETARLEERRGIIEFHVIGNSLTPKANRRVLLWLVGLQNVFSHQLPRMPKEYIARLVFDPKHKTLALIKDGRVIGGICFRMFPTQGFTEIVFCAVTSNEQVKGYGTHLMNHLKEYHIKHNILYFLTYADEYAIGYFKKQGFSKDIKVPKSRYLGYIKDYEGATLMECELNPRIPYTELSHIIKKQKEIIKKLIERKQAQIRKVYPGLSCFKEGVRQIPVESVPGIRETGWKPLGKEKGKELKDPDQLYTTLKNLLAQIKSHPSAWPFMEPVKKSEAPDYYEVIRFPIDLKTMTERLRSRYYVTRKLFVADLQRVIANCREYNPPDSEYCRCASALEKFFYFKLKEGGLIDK
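Enzyme at 20nM final was mixed with library compounds for 15 min at room temperature. Peptide H3(1-25) at 75uM, acetyl-CoA at 70uM and ThioGlo1 at 50uM were then added. Plates were read immediately and after 20 min (Ex340nm/Em540nm).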
PTHR1 agonist: activates the human parathyroid hormone receptor PTHR1. Q03431. HEK293 GP2 PTHR1 cells, GloSensor cAMP luminescence, 1 h. Potency, µM (highest dose often 115 µM), actives largely listed as activators. 410,000 compounds, 0.075% hits; further: nearly all actives have a fitted effect of over 55% in size
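HEK-293-derived GP2 cells expressing PTHR1 and a GloSensor cAMP reporter, 3,000/well, plated overnight, given luciferin plus IBMX (each 0.5 mM as added) for 1 h at 37 °C, then compound for 1 h at 37 °C. Luminescence was read after 15 min at room temperature.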
A number is an active result; - = inactive; ? = inconclusive; . = not tested or not shown; [ ] = another dose, or the depositor's remark. An excerpt weighted towards active compounds, which were near 1.8% of everything screened. The call rests on the fitted dose curve; in most records, active means well fitted curve in the direction sought with a large enough effect; inconclusive means small, poorly fitted or top-dose-only effect, or another doubt; inactive means no such curve, though single readings can be large; an effect the other way counts as inactive or inconclusive.

SMILES | GLP-1R inv ag | RGS4 inh | GLP1R ag | HEK293 tox | GCN5L2 inh | PTHR1 agonist
OCCCn1c(CCCNc2nc(-c3cccc(Br)c3)cs2)nc2cc(Cl)c(N3CCCCC3)cc21 | 10µM | - | - | - | - | -
CSCC[C@H](NC(=O)[C@@H]1CCCN1C(=O)[C@H](CCCN=C(N)N)NC(=O)[C@H](CC(C)C)NC(=O)[C@@H]1CCCN1C(=O)[C@@H](NC(=O)[C@@H](N)CCC(N)=O)C(C)C)C(=O)N[C@H](C(=O)N[C@@H](Cc1ccc(O)cc1)C(=O)N[C@@H](CCCCN)C(=O)O)[C@@H](C)O | . | . | . | . | - | .
c1ccc2c(-c3cncc4ccccc34)cncc2c1 | 2µM | - | - | - | . | -
COc1ccc(C(=O)/C=C/c2ccccc2)c(OC)c1 | 10µM | - | - | - | - | -
Cc1noc(C)c1COc1cccc(C(=O)OCCOc2ccc(F)cc2)c1 | 10µM | - | - | - | - | -
CCOC(=O)c1c(-c2ccccc2)csc1NC(=O)c1cc(-c2cccc(OC)c2)on1 | - | ? | . | - | - | 40µM
Cc1[nH][nH]c(=O)c1C(c1c(C)[nH][nH]c1=O)c1cn(Cc2ccc(Cl)c(Cl)c2)c2ccccc12 | ? | ? | - | -[1.53 µM] | - | -
Cc1cccc(NC(=O)C2(C)CC3c4ccccc4C2c2ccccc23)c1C (stereo not given) | 10µM | - | - | - | - | -
C[C@@H](Nc1nc(Cl)nc2nc[nH]c12)c1ccccc1 | . | - | . | . | . | .
O=C(c1ccc(C(F)(F)F)cc1)N1CCC(c2noc(-c3ccc(S(=O)(=O)N4CCCC4)cc3)n2)CC1 | - | - | . | - | - | -
FC(F)Sc1ccc(NC(=S)NC(c2ccccc2)c2ccccc2)cc1 | 3.98µM | - | - | ? | - | -
Cc1nc([N+](=O)[O-])c(Br)n1Cc1ccc(Cl)c(Cl)c1 | 10µM | - | - | 10µM | - | -
CN(C)CCNc1oc(-c2ccccc2Cl)nc1S(=O)(=O)c1ccccc1 | 3.2µM | - | - | - | - | -
COC(=O)[C@@]12C[C@@H](CC(=O)NCc3ccccc3)C(=O)N(Cc3cccc4ccccc34)C1=CCC(C)(C)C2 | ? | . | . | ? | . | -
Cc1cc(N/N=C/c2cccc(F)c2)nc(NCc2ccccc2)n1 | ? | - | - | ? | - | -
O=C1OCCN1C(=O)[C@H]1[C@H](c2ccccc2)C(c2ccccc2)=NN1c1ccccc1 | ? | - | - | - | 28µM | -
O=C(Cn1sc2ccccc2c1=O)NC12CC3CC(CC(C3)C1)C2 | - | ? | - | ? | 14.1µM | -
Cc1cccc(C)c1Nc1cn[nH]c1 | - | . | - | - | . | -
O=C(CSc1nc2ccccc2o1)Nc1nc2c(s1)CCCC2 | 2.5µM | - | - | - | . | -
CC(C)Cn1c(N)c(C(=O)COC(=O)c2ccc(Cl)cc2)c(=O)n(C)c1=O | ? | - | - | - | - | -
OCCN(CCO)c1nc2ccccc2[nH]1 | - | - | - | - | - | ?
CC(NC(=O)CN(C)CC(=O)Nc1ccc(Cl)c(C(F)(F)F)c1)c1ccccc1 (stereo not given) | 10µM | - | - | - | - | -
c1ccc(N2CCN(c3nc4cc5c(cc4s3)OCO5)CC2)cc1 | - | - | - | - | - | -
Oc1[nH]c2c(Cl)cc(Cl)cc2c1N=NC(=S)NCC1CCCO1 (stereo not given) | ? | - | - | 3.98µM | - | -
COc1cccc(-c2nnc(SCC(=O)NCc3ccc4c(c3)OCO4)n2Cc2ccco2)c1 | - | - | - | - | 39.8µM | -
SMILES | GLP-1R inv ag | RGS4 inh | GLP1R ag | HEK293 tox | GCN5L2 inh | PTHR1 agonist
CC(C)C[C@@H](CN1CCCC1CN1C(=S)NC[C@@H]1Cc1ccc(O)cc1)N1C[C@H](Cc2ccc(O)cc2)N(CCc2ccccc2)C1=S (stereo not given in full) | 7.9µM | - | - | ? | . | -
O=C(c1cccc(C(F)(F)F)c1)N1CCN(C2CCCCC2)CC1 | - | - | - | - | - | -
C=CC(=O)NC(C)(C)Cc1ccccc1 | - | - | - | - | 17.8µM | ?
COc1ccc(-c2cc(C)no2)cc1S(=O)(=O)N1CCN(c2cccc(C)c2)C(C)C1 (stereo not given) | ? | - | - | - | - | -
Cc1ccc(S(=O)(=O)Nc2cccc(C(=O)NC3CCN(Cc4ccccc4)CC3)c2)cc1F | ? | - | - | ? | - | -
CCOC(=O)c1c(-c2ccccc2)csc1NC(=O)CCN1C(=O)c2ccccc2C1=O | - | - | - | - | - | -
COCCNC(=S)N/N=C/c1ccc(N2CCOCC2)cc1 | ? | - | - | ? | - | -
CC1(c2ccccc2)NC(=O)N(CC(=O)NCCC2=CCCCC2)C1=O (stereo not given) | - | -[11.4 µM] | - | - | 28µM | -
COc1ccc(NC(=O)CN(C)C(=O)Cc2ccc3c(c2)CCC3)cc1 | - | - | - | - | - | -
O=C1N[C@@H](Cc2ccccc2)C(=O)N2[C@@H]3N(S(=O)(=O)c4ccccc4)c4ccccc4[C@]3(Br)C[C@@H]12 | 10µM | - | - | - | . | -
Cc1ccc(C(=O)CCC(=O)NCc2ccccc2)cc1 | - | - | - | - | - | -
O=C(Nc1cccc2ccccc12)OC1C=CS(=O)(=O)C1 (stereo not given) | 10µM | - | - | - | - | -
Cc1cccc(C(=O)OCC(=O)c2c(N)n(CC(C)C)c(=O)n(C)c2=O)c1[N+](=O)[O-] | ? | - | - | - | - | -
O=Nc1ccc2oc(=O)ccc2c1 | . | 6µM | . | . | ? | .
